# Test results taken from PubChem BioAssay (NCI).
# Compounds without any hit were thinned out: in the full panel of roughly 83,000, 20% have a hit.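 Plates (96-well) were seeded with cells, treated with compound at one concentration, and incubated for 48 hours before percent growth was determined.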 Active and inactive are the calls of the source. The calls were made as follows: active = growth percent below 10; inactive = the rest.
# System: SF-295 CNS
# Test: NCI-60 one-dose screen, 48 h (100 = growth as untreated, 0 = no growth, -100 = all killed)
# Conditions: 10 µM unless noted
row,SMILES,growth
1,O=C(Cn1c2c(c3ccccc31)CCCC2)Nc1ccc(-c2nc3ccccc3s2)cc1,103% (inactive)
2,Cc1cc(Cl)ccc1Nc1nc(C(F)(F)F)ccc1C(=O)N/N=C/c1ccc([N+](=O)[O-])cc1,-56.4% (active)
3,O=C(Nn1c2c(sc1=NCc1ccccc1)C(=O)c1ccccc1C2=O)c1cc2ccc1CCc1ccc(cc1)CC2,94.8% (inactive)
4,CC(C)c1ccc(COCc2cc(CN3CCCC3)c(O)c3ncccc23)cc1,4.84% (active)
5,Cn1cccc1C(=O)C1C(c2cccc([N+](=O)[O-])c2)C2C3CCCCC3CN2C12C(=O)Nc1ccc(Cl)cc12 (centres undefined),82.3% (inactive)

# System: SF-539 CNS
# Test: as above
# Conditions: 10 µM unless noted
row,SMILES,growth
1,COc1cc(C(=O)n2nc(N3CCN(C)CC3)c3cc(N)ccc32)cc(OC)c1OC,-14.1% (active)
2,O=C1N[C@@H]2NC(=[N+]3CCOCC3)N[C@@H]2N1,98.2% (inactive)
3,N#Cc1c(N)nnn1Cc1cc(=O)oc2c1ccc1ccccc12,113% (inactive)
4,COc1cc(OC)cc(C2=C3CC[C@@H]4[C@H](CC[C@]5(C)C(=O)CC[C@@H]45)C3=CC3C(O)c4cccnc4N4C(=O)COC234)c1 (some centres undefined),102% (inactive)
5,C=C(C)[C@@H]1CC[C@]2(C(=O)N3CCN(C)CC3)CC[C@]3(C)[C@H](CC[C@@H]4[C@@]5(C)CC(=C/c6ccncc6)/C(=N/O)C(C)(C)[C@@H]5CC[C@]43C)[C@@H]12,83.6% (inactive)
6,CN1CCN(Cc2ccc3c(NNC(=O)c4ccccc4)nc4cc(F)ccc4n23)CC1,10.8% (inactive)
7,CCOC(=O)c1c2c(n3ccc(C)cc13)C(=O)c1ccccc1C2=O,102% (inactive)
8,CCCC(=O)NC(c1ccc2c(c1)OCO2)c1ccc2cccnc2c1O (centres undefined),9.93% (active)
9,Cc1nc2sc(C(=O)Nc3ccccc3)c(N)c2cc1C(=O)c1ccccc1,33.4% (inactive)
10,COC(=O)c1ccc2c(c1)C(=O)c1c-2n(CCCN)c(=O)c2cc([N+](=O)[O-])ccc12,-94.2% (active)
11,CO[C@]12C=C/C(=C(/C(=O)OCc3cccnc3)C(=O)CCCCCCCC[C@@]3(OC)C=C/C(=C(/C(=O)OCc4cccnc4)C(=O)CCCCCCCC1)O3)O2,3% (active)
12,Brc1c2c(c(Br)c3ccccc13)CCCC2,102% (inactive)
13,Cc1cc2c([nH]1)CSc1cc(S(=O)(=O)c3ccccc3)c(=O)[nH]c1-2,-28.3% [100 µM] (active)
14,CC1=C(Nc2ccc(N3CCN(C)CC3)cc2)C(=O)c2cncnc2C1=O,94.5% (inactive)
15,CCCCCCC1(C)NCCO1 (centres undefined),110% (inactive)
16,C#CCOc1cccc(Nc2ncnc3ccc(NC(=O)CCl)cc23)c1,-86.6% (active)
17,COc1ccc(C(=O)C2C(c3ccc(OC)cc3)CN(C)C23C(=O)Nc2ccccc23)cc1 (centres undefined),104% (inactive)
18,CCN(CC)CCNC(=O)c1cn2ncnc(Oc3ccc(NC(=O)Nc4ccc(Cl)c(C(F)(F)F)c4)c(F)c3)c2c1C,-79.8% (active)
19,CC(=O)OCc1nc(C#N)c(N(C)C)o1,92.1% (inactive)
20,CN[C@]12CC3(C=CC(=O)C=C3)O[C@@]1(Cc1ccc(OC)cc1)N(C)C(=O)N2,12.2% (inactive)
21,C=C(CNCCc1ccc(O)cc1)[C@@H]1CC[C@]2(CO)CC[C@]3(C)[C@H](CC[C@@H]4[C@@]5(C)CCC(NCCO)C(C)(C)[C@@H]5CC[C@]43C)[C@@H]12 (some centres undefined),-97.3% (active)
22,O=C1/C(=C\c2cn(-c3ccccc3)nc2-c2ccc(-c3cccs3)cc2)CCc2ccccc21,72% (inactive)
23,Cc1ccc(-c2nn(-c3ccccc3)cc2C=C2C(=O)ON=C2C(C)C)cc1,83.6% (inactive)
24,CC/C(=C(/c1ccc(Cl)cc1)c1ccc(OCCN2CCCC2)cc1)c1ccc(OC)cc1,82.6% (inactive)
25,Cc1c(-c2nc3ccc(F)cc3c(=O)[nH]2)c2ccccc2n1C,23.8% (inactive)
26,COC1=CC(c2ccc[nH]2)=N/C1=C\c1[nH]c(C)c(C(=O)OCc2ccccc2)c1C,-63.4% (active)
27,COc1ccc(C/C(C)=C(/c2ccc(OCCN3CCCCC3)cc2)c2ccc(OC(=O)NCc3ccccc3)cc2)cc1,-92.5% (active)
28,CC(C)N1CN2C(=S)NC3C2N(C1)C(=S)N3C (centres undefined),109% (inactive)
29,CCCCN[C@H]1CC[C@@]2(C)[C@@H](CC[C@@]3(C)[C@H]2[C@H](O)C[C@H]2/C(=C(\CCC=C(C)C)C(=O)OC)[C@@H](OC(C)=O)C[C@@]23C)[C@@H]1C,99.3% (inactive)
